Source: PubChem BioAssay (National Center for Advancing Translational Sciences (NCATS))
HT1080 IDH1KD tx: HT-1080 IDH1 knockdown cell toxicity (counter line); HT-1080 IDH1 knockdown viability, ATP luminescence, 48 h; Potency, µM (titrated, usually from 46.1 µM), for the others: at the top dose activity, negative = toxicity, most hits filed as cytotoxic; hit rate 2% among 360,000; AID 686971;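 also: 0% = DMSO wells and -100% = cell-free medium wells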
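Luminescent ATP read-out (CellTiter-Glo, 10 min at room temperature) after 48 h compound exposure at 37 °C gave viability of IDH1-knockdown HT-1080 cells. Activity was normalised to DMSO and cell-free wells, then fitted as concentration-response curves.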
KB-3-1 cytotox: KB-3-1 parental cell cytotoxicity; AID 1347075; hit rate 1.4% among 400,000; Potency, µM (top dose mostly 46.1 µM), actives largely listed as cytotoxic; KB-3-1 viability, CellTiter-Glo ATP luminescence, 72 h; also: % is scaled to controls: 0 for no effect and ±100 for the full control effect; nearly all actives have a fitted effect of over 60% in size
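Screening of KB-3-1 cells (DMEM, 10% FBS, phenol-red free) ran from lowest to highest compound concentration; after 72 h at 37 °C viability was read luminescently and curves fitted.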
KB-V1 MDR tox: KB-V1 MDR subline cytotoxicity; Potency, µM (titrated, usually from 46.1 µM), actives largely listed as cytotoxic; hit rate 3.4% among 400,000; KB-V1 MDR cells viability, CellTiter-Glo, 72 h; AID 1347076; also: % is scaled to controls: 0 for no effect and ±100 for the full control effect; nearly all actives have a fitted effect of over 60% in size
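KB-V1 cells (P-gp-expressing MDR subline of KB-3-1) in phenol-red-free DMEM with 10% FBS were exposed to library compounds over a concentration series for 72 h at 37 degrees C. Viability read by CellTiter-Glo luminescence; concentration-effect curves fitted after normalization.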
HT1080-NT tox: kills 2HG-producing HT-1080-NT fibrosarcoma cells. hit rate 1.6% among 360,000. Potency, µM (highest dose often 46.1 µM), inactives show at the highest dose activity, negative = less viability, actives largely listed as cytotoxic. HT-1080-NT fibrosarcoma viability, CellTiter-Glo ATP luminescence, 48 h;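 also: NT is the 2HG producing partner of a matched IDH1 knockdown line; 0% = DMSO-treated cells and -100% = media-only wells without cells; nearly all actives have a fitted effect of over 55% in size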
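Viability by CellTiter-Glo luminescence after 48 h compound exposure at 37C of HT-1080-NT cells (750/well, RPMI, 5% FBS). % activity scaled between DMSO wells and medium-only wells, then curve-fitted and categorized by curve class.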
MCF10A rerep: inducers of DNA re-replication in MCF 10A breast cells | MCF 10A DNA re-replication, Hoechst nuclear intensity, 48 h | AID 624296 | hit rate 2.9% among 350,000 | Potency, µM (series often up to 46.1 µM), without a hit: at the highest dose activity, positive = re-replication, most hits filed as activators; also: % of control where 0% means no effect; nearly all actives have a fitted effect of over 50% in size
SW480 rereplic: inducers of DNA re-replication in SW480 colon cancer cells. SW480 DNA re-replication, Hoechst DNA content imaging, 48 h. Potency, µM (doses to about 46.1 µM), for the others: at the top dose re-replication activation, usual class: activators. hit rate 1.8% among 340,000; also: % of control where 0% means no effect; nearly all actives have a fitted effect of over 55% in size
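Treated cells incubate 48 hr (37 C, 5% CO2), are stained 40 min with Hoechst, and nuclear fluorescence is enumerated; a rise in nuclei with high DNA signal marks re-replication.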
Numbers without * were called inactive; i = inactive; ? = inconclusive; · = not tested or not shown; [ ] = remark or other dose. This is a sample that favours compounds with a hit; in the whole collection about 8% have one here. Calls follow the shape of the dose curve; as a rule, active = well fitted curve in the direction sought with a large enough effect; inconclusive = small, poorly fitted or top-dose-only effect, or another doubt; inactive = no such curve, though single readings can be large; an effect the other way counts as inactive or inconclusive. Potency is read from the fitted curve at half-maximal effect.

SMILES	HT1080 IDH1KD tx	KB-3-1 cytotox	KB-V1 MDR tox	HT1080-NT tox	MCF10A rerep	SW480 rereplic
O=C(Sc1ccc(Cl)cc1)c1ccccn1	23µM*	i	i	?	9%	-6%
CC(Oc1cccc(Br)c1)C(=O)NNC(=O)c1ccccn1 (centres undefined)	?	?	?	?	16%	?
Cc1ccn2c(NC3CCCC3)c(-c3ccsc3)nc2c1	-8%	i	?	1%	-19%	3%
COc1ccc(C2c3ccc4ccccc4c3Oc3ncn(CCCN(C)C)c(=N)c32)cc1 (centres undefined)	?	?	?	18µM*	21µM*	12µM*
CCCN1C(=O)C2(c3ccccc31)c1c(oc3ccc(C)cc3c1=O)C(=O)N2CCOC (centres undefined)	·	i	i	·	·	·
COc1ccc(S(=O)(=O)NCc2cccn2Cc2cc(C)ccc2C)cc1OC	·	i	i	·	·	·
CC(C)(C)OC(=O)N/N=C/c1cc(N=Nc2ccccc2)ccc1O	?	?	i	-4%	?	-4%
Cc1cc(C)n2ncc(C(=O)NC(C)C)c2n1	·	i	i	·	·	·
Cc1[nH]c2ccccc2c1/C=C/c1c(C)[nH]c2ccccc12	·	?	i	·	·	·
CCCC(C(=O)NCc1cccc(Cl)c1)N1Cc2ccccc2C1=O (centres undefined)	·	i	i	·	·	·
Cc1ccc(S(=O)(=O)N2CCN(c3nc(-c4cccs4)cc4ccccc34)CC2)cc1	3%	·	·	13%	·	·
Cc1cccc(N2C(=O)c3cccc4c(N5CCCCC5)c([N+](=O)[O-])cc(c34)C2=O)c1C	-5%	i	?	-4%	?	0%
CCOc1ccccc1C(=O)Nc1ccc2nc(N3CCN(c4ncccn4)CC3)cc(C)c2c1	?	15µM*	8.2µM*	?	8.2µM*	?
O=C(Cn1c(-c2cccs2)cc2ccccc21)N1CCN(c2ccccc2F)CC1	·	i	i	·	·	·
O=C(Nc1cc(-c2ccccc2)nn1-c1c(Cl)cccc1Cl)c1ccc(F)cc1	-24%	i	i	-22%	15µM*	1%[9.22 µM]
CC(C)(C)CN1CCN(Cc2c[nH]c3ccccc23)CC1CCO (centres undefined)	-6%	i	i	2%	6.5µM*	0%
O=C(NNc1ccc([N+](=O)[O-])cc1[N+](=O)[O-])c1ccco1	?	?	i	18µM*	9%	-1%
COc1cc(NC(=O)CCc2nc3cccnc3n2Cc2cccs2)cc(OC)c1OC	·	i	i	·	·	·
O=C(OCc1ccccc1F)c1cc([N+](=O)[O-])ccc1N1CCOCC1	-4%	i	18µM*	0%	11%	7%
Cc1ccccc1Cn1cc(NC(=O)c2noc3c2CC(C(C)(C)C)CC3)cn1 (centres undefined)	?	i	18µM*	?	?	?
O=C(C1CCC(Cn2c(=O)c3sccc3n(Cc3ccc(F)cc3)c2=O)CC1)N1CCOCC1 (centres undefined)	·	i	i	·	·	·
CN1CCN(C(=O)c2ccc3c(c2)N(Cc2c(F)cccc2Cl)C(=O)c2ccccc2S3)CC1	·	i	i	·	·	·
Cc1cc(C)c(S(=O)(=O)N2CCN(C(=O)c3c(C)nn(-c4ccccc4)c3Cl)CC2)c(C)c1	-1%	?	5.2µM*	-5%	29%	8%
COc1ccc(NC(=O)CC2C(=O)N(c3ccc(C)cc3)C(=O)N2CCc2ccccc2)cc1 (centres undefined)	·	?	i	·	·	·
CC(=O)Nc1ccc(C(=O)N/N=C/c2cc(Br)cc(Br)c2O)cc1	?	i	i	?	?	-146%
SMILES	HT1080 IDH1KD tx	KB-3-1 cytotox	KB-V1 MDR tox	HT1080-NT tox	MCF10A rerep	SW480 rereplic
COCCNC(=O)c1c(NC(=O)Cc2coc3cc(C)ccc23)sc2c1CCCC2	·	i	i	·	·	·
COc1ccc(C(=O)c2ccc(OC)cc2OC)cc1	12µM*	15µM*	?	23µM*	16µM*	?
CCN(CC)c1ccc(NS(=O)(=O)c2ccc3c(c2)CCCN3C(C)=O)c(C)c1	·	i	i	·	·	·
CCOC(=O)c1cc(-c2ccccc2)n(-c2cccc(C(=O)Nc3ccc(OC)cc3)c2)c1C	·	i	i	·	·	·
COc1ccc(CC(=O)Nc2cccc(-c3nnc(-c4ccco4)o3)c2)cc1	-11%	i	?	-9%	14%	-5%
O=c1c(-c2ccc3c(c2)OCCO3)coc2cc(O)cc(O)c12	13%	i	i	2%	-182%[0.0737 µM]	-3%
CCOC(=O)N1CCN(C(=O)c2cn(CC)c3ccc(S(=O)(=O)N4CC(C)CC(C)C4)cc3c2=O)CC1 (centres undefined)	7%	i	i	6%	2.3µM*	-33%
Fc1ccccc1-c1nc(NCc2ccco2)c2ccccc2n1	-9%	i	i	-10%	-2%	-1%
Nc1ccc2nc(-c3ccccc3)[nH]c2c1	-19%	i	i	-17%	?	2%
O=S(=O)(Nc1cccc(F)c1)c1ccc2[nH]c3c(c2c1)CCCCC3	·	i	i	·	·	·
Cc1ccc2[nH]cc(C(=O)CN3CCN(c4ccccc4F)CC3)c2c1	-5%	i	10µM*	11%	28%	1%
C#CC[N+](C)(C)CCCCCCCCC	?	5.8µM*	i	?	9.2µM*	?
O=C(C[n+]1cccc(Cl)c1)c1ccc(O)c(O)c1	·	?	i	·	·	·
COC(=O)Nc1nc2ccc(C(=O)c3cccs3)cc2[nH]1	?	0.015µM*	0.13µM*	?	0.21µM*	0.24µM*
CCC(=NC(C)c1ccccc1)c1c(O)n(C)c(=O)n(C)c1=O (centres undefined)	-26%	?	2.6µM*	-19%	24%	-10%
CSc1ccc(COC(=O)c2cc([N+](=O)[O-])ccc2N2CCOCC2)cc1	0.18µM*	0.15µM*	0.41µM*	?	?	0.058µM*
CCCCCCCCCCCCCCCCn1cc[n+](CC(C)=O)c1	-16%	8.2µM*	i	?	15µM*	-35%
Cc1ccc2nc3c(cc(C(=O)NCC4CCCO4)c(=N)n3CC3CCCO3)c(=O)n2c1 (centres undefined)	-12%	i	i	1%	2.9µM*	?
COc1ccc(-n2cc(-c3ccc(C)cc3)[n+]3c2SCC3)cc1	2.3µM*	?	i	2.9µM*	?	-6%
Cc1ccc(S(=O)(=O)N(CC(=O)Nc2ccccc2C(=O)O)c2cccc(Cl)c2C)cc1	?	?	i	?	16µM*	·
FC(F)(F)c1cc(Sc2ccccc2)nc(-c2ccccn2)n1	?	i	?	13µM*	0%	?
